Hits are enriched below; roughly 5.7% of the tested compounds scored in any of these assays.
ClpP mod: qHTS Assay for Activators of ClpP. purified B. subtilis ClpP, FRET peptide cleavage, 20 min. Potency, µM (top dose mostly 57.5 µM), for the others: at the top dose activity change, negative = active. 1.9% of 340,000 active. AID 651965, 2013; active means well fitted falling curve with a large enough effect; inconclusive means small, poorly fitted or top-dose-only effect; inactive means no such curve, though single readings can be large or run the other way; further: potency means the concentration at half of the fitted maximal effect; the source files actives as falling curves though it sought activators and does not explain the sign; nearly all actives have a fitted effect of over 65% in size
Target sequence (P80244 whole entry, looked up): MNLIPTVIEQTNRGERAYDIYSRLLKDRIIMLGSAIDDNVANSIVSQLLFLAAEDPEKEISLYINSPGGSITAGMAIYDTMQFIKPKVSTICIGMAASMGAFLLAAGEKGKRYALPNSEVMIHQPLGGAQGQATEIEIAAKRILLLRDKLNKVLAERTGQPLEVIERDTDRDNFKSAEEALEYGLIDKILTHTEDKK
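ClpP 10 microg/mL final, pH 8 Tris/KCl buffer with BSA, glycerol, Tween-20; compound pinned in; FRET-FV substrate; RT 20 min; Ex320/Em430; ΔFRET vs ADEP 5.8 microM, DMSO, no enzyme.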
GLP1R ag: GLP-1 receptor (human) agonism; P43220; AID 624172; HEK293 GLP-1R CRE-luciferase, luminescence, 4-6 h; cells express a hypersensitive GLP-1R form; Potency, µM (titrated, usually from 45.6 µM), without a hit: at the highest dose activation, hits mostly activators; 0.007% of 380,000 active; further: potency means the concentration at half of the fitted maximal effect; % of control where 0% means no effect
Target sequence (P43220 whole entry, looked up): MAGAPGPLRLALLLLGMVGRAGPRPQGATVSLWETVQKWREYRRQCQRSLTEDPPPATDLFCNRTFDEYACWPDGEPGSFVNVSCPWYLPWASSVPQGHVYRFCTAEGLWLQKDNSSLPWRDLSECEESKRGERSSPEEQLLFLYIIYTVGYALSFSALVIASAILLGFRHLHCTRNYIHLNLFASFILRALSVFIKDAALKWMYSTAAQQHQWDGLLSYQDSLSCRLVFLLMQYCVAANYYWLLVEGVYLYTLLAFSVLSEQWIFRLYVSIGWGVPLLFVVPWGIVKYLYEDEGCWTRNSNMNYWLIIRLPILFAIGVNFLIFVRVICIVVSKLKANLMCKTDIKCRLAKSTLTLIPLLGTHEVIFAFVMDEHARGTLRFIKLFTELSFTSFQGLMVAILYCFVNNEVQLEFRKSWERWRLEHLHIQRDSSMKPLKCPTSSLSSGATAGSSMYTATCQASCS
D3 ag: activates the human D3 dopamine receptor. D3R DiscoveRx beta-arrestin cells, luminescence, 90 min. max activation, %. 0.58% of 410,000 active; in the data active means max activation above about 30%; further: 0% is about no effect
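Cells at 1500/well, incubated overnight, then treated with pinned compounds (dopamine as control) for 90 min at 37 degrees C. DiscoveRx reagent added for 30 - 60 minutes at room temperature; luminescence read.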
GLP1R inv ag: inverse agonists of human GLP-1 receptor | P43220 | HEK293 GLP-1R CRE-luciferase, luminescence, 24 h; GLP-1R form is constitutively active | Potency, µM (doses to about 38.3 µM), inactives show top-dose activity change, negative = inhibition, actives largely listed as inhibitors | 1.6% of 410,000 active | AID 624417; further: potency means the concentration at half of the fitted maximal effect; on the % scale 0 is the no-effect control and ±100 the full control effect; nearly all actives have a fitted effect of over 55% in size
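Seeding at 200 cells/uL, 12 h culture, 24 hr compound treatment, then luciferase reagent and a luminescence read; cells are HEK293 stably expressing a constitutively active GLP-1R plus cAMP-responsive luciferase.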
DRD3 antagonist: D3 dopamine receptor (human) antagonism; P35462; D3R cells, DiscoveRx beta-arrestin luminescence, antagonist mode; hits give low values; max response, negative = inhibition, %; 2.5% of 360,000 active; in the data active means max response below about -50%; inconclusive means no clear call, values can overlap the other calls; further: on the % scale 0 is the no-effect control and ±100 the full control effect
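Cells plated overnight at 1500 cells/well, then exposed to library compounds with dopamine controls for 90 minutes at 37 degrees C. DiscoveRx reagent added for 30–60 minutes at room temperature; luminescence read, quantitative HTS format.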
GLP1R cytotox: cytotoxicity in counter-screen for GLP-1R inverse agonists; HEK293 cAMP-luciferase reporter cells, luminescence, 24 h; Potency, µM (doses to about 38.3 µM), without a hit: at the top dose activity change, negative = inhibition, usual class: inhibitors; 0.13% of 410,000 active; AID 624418;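 further: loss of luciferase light is scored as toxicity; potency means the concentration at half of the fitted maximal effect; on the % scale 0 is the no-effect control and ±100 the full control effect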
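Luminescence readout: signal drop marks cytotoxicity. Plated cells grew 12 h at 37 °C, 5% CO2, received 23 nL compound for 24 h, then got luciferase reagent, read after 12 min at RT.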
Active calls of the source: *; i = inactive; ? = inconclusive; / = no result given; [ ] = another dose, or the depositor's remark. Unless noted, the call rests on the fitted dose curve; in most records, active means well fitted curve in the direction sought with a large enough effect; inconclusive means small, poorly fitted or top-dose-only effect, or another doubt; inactive means no such curve, though single readings can be large; an effect the other way counts as inactive or inconclusive.

SMILES	ClpP mod	GLP1R ag	D3 ag	GLP1R inv ag	DRD3 antagonist	GLP1R cytotox
COc1ccc[n+](CC(=O)c2ccc(F)cc2)c1	-1%	/	/	/	/	/
O=c1[nH]c(=O)n(Cc2ccccc2)c2nc(-c3ccco3)cc(C(F)(F)F)c12	14µM*	15%	-6	56%	-14	20%
CCOC(=O)C(CC)Sc1ccc2nnc(-c3ccc(F)cc3)n2n1 (stereo not given)	-24%	/	/	/	/	/
O=C(NNc1ccc([N+](=O)[O-])cc1)c1ccccc1F	/	-1%	-4	?	-19	?
O=[N+]([O-])c1ccc(O)c(/C=N/Nc2ccc(Cl)nn2)c1	-2%	2%	-31	-90%	-84*	-67%
Nc1ccc(C(=O)Nc2ccc3nc(-c4ccncc4)[nH]c3c2)cc1	-3%	10%	5	39%	22	5%
Cc1ccc(S(=O)(=O)NCC(Nc2cccc(Cl)c2)c2ccccc2)cc1 (stereo not given)	-5%	-6%	-1	11µM*	/	-28%
CCCCN(CC)c1nc(-c2ccccc2F)nc2ccccc12	-6%	/	7	7%	/	6%
COc1ccc2oc(C(=O)OCC(=O)N(C)C3CCS(=O)(=O)C3)c(C)c2c1 (stereo not given)	10µM*	-10%	-15	-1%	-6	-2%
COc1ccc(-c2cc(-c3nnc(COC(=O)C4CC4C)o3)c3ccccc3n2)cc1OC (stereo not given)	-16%	1%	50*	?	34	28%
C(=Cc1cccnc1)c1ccncc1	/	9%	14	-9%	19	-6%
COC(=O)c1cc(C(=O)N2CCN(c3cccc(C)c3C)CC2)cc([N+](=O)[O-])c1	/	11%	-11	4µM*	-20	?
O=C(CCc1ccc(O)c(O)c1)N/N=C/c1ccc2c(c1)OCO2	-14%	5%	76*	66%	-7	-14%
COC(=O)c1[nH]c2ccc(Cl)cc2c1NC(=O)CN1CCC(C(N)=O)CC1	-22%	10%	-8	2%	9	-6%
S=C(NCc1cccs1)Nc1cccc2ccccc12	/	4%	-4	?	11	-8%
Cc1ccc(C(C)NC(=O)CSc2ccc(S(=O)(=O)N3CCOCC3)cn2)cc1C (stereo not given)	25µM*	4%	-6	-8%	11	-5%
CC[C@]12c3[nH]c4cc(-c5ccco5)ccc4c3CCN1C(=O)[C@@H](CC(=O)NCC13CC4CC(CC(C4)C1)C3)C[C@@H]2C(=O)N1CCN(C(=O)C2CC2)CC1	4%	0%	-46	?	-54*	-30%
CCc1nc2c(OCCn3cccc3)cccn2c1N(C)C(=O)c1ccc(C)cc1	0%	-2%	-5	1%	0	1%
O=[N+]([O-])c1ccccc1/C=C/CN1CCN(Cc2ccc3c(c2)OCO3)CC1	-3%	11%	-9	-41%	-79*	2%
CN(C/C=C/c1ccccc1[N+](=O)[O-])Cc1ccccc1	2%	15%	0	-31%	-80*	-5%
CCC(=O)N1CCc2cc(Br)cc(S(=O)(=O)N3CCN(c4ccccc4OC)CC3)c21	1%	0%	-7	16%	/	2%
CC1CCCCN1C(=O)CSc1c2c(nc3cc(Cl)ccc13)CCCC2 (stereo not given)	0%	/	4	-5%	/	-16%
COC(=O)[C@@]12C[C@@H](CC(=O)N3CCCC3)C(=O)N(Cc3cccc4ccccc34)C1=CCC(C)(C)C2	-1%	/	-2	?	7	2%
CCOC(=O)c1ccc(NC(=S)N(CCN2CCCCCC2)Cc2ccco2)cc1	/	8%	-23	6.3µM*	?	?
CCc1nc2c(OCc3ccc(OC)cc3)cccn2c1N(C)C(=O)c1ccc(OC)cc1	-2%	0%	-6	1%	-18	-6%
SMILES	ClpP mod	GLP1R ag	D3 ag	GLP1R inv ag	DRD3 antagonist	GLP1R cytotox
CC(C)C[C@H](NC(=O)c1[nH]cnc1C(=O)N[C@@H](C)c1ccccc1)C(=O)OCc1ccccc1	-1%	-1%	-30	4.5µM*	-23	-13%
CN(C)C(=O)CSc1nc(-c2cccs2)c(-c2cccs2)[nH]1	/	10%	12	36%	13	-3%
O=C(CCn1c(=O)c2ccccc2n(Cc2cccnc2)c1=O)NCc1ccc2c(c1)OCO2	-6%	1%	-3	0%	-59*	19%
O=C1NC(Cc2ccccc2)c2nc3ccc(Cl)cc3c(=O)n2-c2ncccc21 (stereo not given)	-5%	8%	-10	8%	-14	8%
COC(=O)c1ccc(NC(=O)CN2C(=O)CC(c3ccccc3)Sc3ccccc32)cc1 (stereo not given)	14%	-10%	1	4%	/	4%
CCOc1cc(CNCc2ccncc2)cc(Br)c1OCc1ccccc1F	0%	7%	15	11µM*	20	-3%
O=C(Nc1cc(Cl)cc(Cl)c1)C1CC(=O)N(C2CCCC2)C1 (stereo not given)	0%	3%	-28	8.9µM*	?	-3%
CCCCOC(=O)c1ccc(NC(=O)C2(c3cccs3)CCOCC2)cc1	0%	/	1	?	/	0%
CCc1ccc(-n2nc(CO)c(C(=O)NC)n2)cc1	14µM*	/	2	14%	/	-13%
COc1ccc(C(=O)N2c3ccc(C)cc3C(C)(c3ccccc3)CC2(C)C)cc1 (stereo not given)	-6%	/	-5	10µM*	/	6%
c1ccc(CNc2nc(-c3ccccn3)nc3ccccc23)cc1	1%	3%	-15	?	-74*	-45%
CCSc1ccc2c(c1)N(CCCN1CCN(C)CC1)c1ccccc1S2	0%	15%	-84	8%	-87*	0%
COc1cccc(Cn2cccc(NC(=O)Nc3cccc(C#N)c3)c2=O)c1	28µM*	-5%	1	11%	-7	1%
N#C/C(=C\c1ccc([N+](=O)[O-])o1)c1nc2ccccc2[nH]1	-1%	2%	45*	28%	-29	0%
O=C(NCc1ccccc1)c1nccnc1CO	16µM*	0%	4	8%	-8	1%
